Shown is part of a subset that was picked to be rich in hits.
VDR inhibitor: inhibitors of human vitamin D receptor. P11473. VDR-SRC2-3 peptide fluorescence polarization, 2 h. Potency, µM, for the others: max response, negative = inhibition, usual class: inhibitors. 0.93% of 400,000 active. AID 504847; also: % is scaled to controls: 0 for no effect and ±100 for the full control effect
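Fluorescence polarization assay measuring small-molecule disruption of VDR binding to the coregulator peptide SRC2-3. Compounds were pin-transferred (23 nl) into the reagent mix and incubated 2 h at room temperature before reading.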
G9a inh: inhibitors of human histone lysine methyltransferase G9a | Q96KQ7 | G9a H3K9 monomethylation, AlphaScreen, 2 h | Potency, µM (series often up to 102 µM), for inactives: at the highest dose activity, negative = inhibition, most hits filed as inhibitors | 8.8% of 350,000 active | AID 504332; also: % is scaled to controls: 0 for no effect and ±100 for the full control effect; nearly all actives have a fitted effect of over 75% in size
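Quantitative HTS format: methyltransferase activity on a biotin-tagged H3K9 peptide is measured by AlphaScreen, using a rabbit anti-monomethyl-H3K9 antibody with streptavidin donor and anti-IgG acceptor beads. Final levels are 20 nM enzyme, 500 nM peptide, 20 uM SAM; 2 h RT.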
Glioma ERSR ind: inducers of ER stress response in human glioma cells; U87-MG GRP78 promoter luciferase reporter, 16 h; Potency, µM, for inactives: at the top dose activation, actives largely listed as activators; 0.02% of 420,000 active; AID 602332; also: series mostly up to about 76 µM; % of control where 0% means no effect; nearly all actives have a fitted effect of over 35% in size
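Stably transfected U87-MG glioma cells carrying a GRP78-based luciferase sensor; 16 h compound incubation. Luminescence end-point read 10 min after Bright-Glo addition at room temperature.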
Sfp PPTase inh: Sfp phosphopantetheinyl transferase inhibition; Potency, µM, without a hit: largest response in the series, negative = inhibition, actives largely listed as inhibitors; AID 1490; 3.5% of 310,000 active; Q9F4F7; Biochemical Sfp PPTase activity, qHTS;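 also: the enzyme is Sfp with the accession as filed and its product quenches rhodamine fluorescence; 0% = enzyme reaction without inhibitor and -100% = no enzyme wells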
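Sfp 15 nM + cpd, 15 min RT; start w/ rhodamine-CoA 5 uM, BHQ-2-YbbR 12.5 uM (final); 50 mM Hepes pH 7.6, 10 mM MgCl2, 0.01% NP-40, 0.01% BSA; read 525/598 nm at 0 and 30 min.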
12-LOX inh: inhibitors of human 12S-lipoxygenase ALOX12. P18054. purified 12hLO, xylenol orange hydroperoxide absorbance. Potency, µM (titrated, usually from 108 µM), for the others: at the highest dose activity change, negative = inhibition, hits mostly inhibitors. 1.1% of 580,000 active; also: % is scaled to controls: 0 for no effect and ±100 for the full control effect
Target sequence (P18054 whole entry, looked up): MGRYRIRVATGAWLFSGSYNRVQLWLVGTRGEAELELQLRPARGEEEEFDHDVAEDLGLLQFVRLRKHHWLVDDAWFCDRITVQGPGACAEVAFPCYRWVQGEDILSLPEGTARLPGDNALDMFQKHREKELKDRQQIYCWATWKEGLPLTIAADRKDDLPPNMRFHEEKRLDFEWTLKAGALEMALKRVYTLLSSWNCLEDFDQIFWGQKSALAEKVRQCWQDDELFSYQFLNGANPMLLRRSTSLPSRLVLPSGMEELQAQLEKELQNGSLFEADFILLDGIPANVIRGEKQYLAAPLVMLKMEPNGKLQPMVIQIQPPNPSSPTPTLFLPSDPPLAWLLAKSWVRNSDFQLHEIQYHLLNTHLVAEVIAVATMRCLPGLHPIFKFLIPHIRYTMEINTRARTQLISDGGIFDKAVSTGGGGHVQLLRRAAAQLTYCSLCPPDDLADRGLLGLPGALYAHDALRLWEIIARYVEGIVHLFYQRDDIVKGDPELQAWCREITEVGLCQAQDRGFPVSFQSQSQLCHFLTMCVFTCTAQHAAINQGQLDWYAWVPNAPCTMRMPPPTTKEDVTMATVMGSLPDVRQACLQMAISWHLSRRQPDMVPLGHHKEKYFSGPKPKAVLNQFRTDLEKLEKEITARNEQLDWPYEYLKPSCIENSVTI
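Purified human 12hLO (150 nM final) in 25 mM Hepes, 0.01% Triton X-100, pH 7.0 was preincubated 15 min at room temperature with compound. Then 40 uM arachidonic acid was added, 30 min. Hydroperoxide was read by Fe-XO absorbance ratio 573/405 nm.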
Numbers without * were called inactive; i = inactive; ? = inconclusive; . = no result shown; [ ] = remark or other dose. Calls follow the shape of the dose curve; as a rule, active = well fitted curve in the direction sought with a large enough effect; inconclusive = small, poorly fitted or top-dose-only effect, or another doubt; inactive = no such curve, though single readings can be large; an effect the other way counts as inactive or inconclusive. Potency is read from the fitted curve at half-maximal effect.

SMILES	VDR inhibitor	G9a inh	Glioma ERSR ind	Sfp PPTase inh	12-LOX inh
CCCCCCCCCCCCCCCCCC(=O)NCC(COP(=O)([O-])OCC[N+](C)(C)C)OCC (stereo not drawn)	-8%	13µM*	?	.	.
Nc1nc(=S)c2ncn(C3OC(CO)C(O)C3O)c2[nH]1 (stereo not drawn)	71µM*	2µM*	-6%	6.3µM*	?
COc1ccc(S(=O)(=O)N2CCN(C(=O)NC3CC3)CC2)cc1	.	.	.	.	46%
COc1ccc(Cl)cc1Nc1nc(-c2sc(NC(=O)c3ccccc3)nc2C)cs1	.	35µM*	.	3%	.
CN(C)CCNc1oc(/C=C/c2cccs2)nc1C#N	.	.	.	.	24%
COc1cc(NC(=O)Cn2cc(S(=O)(=O)c3ccccc3)c(=O)c3ccc(C)nc32)cc(OC)c1	.	.	.	.	-46%
COc1ccc(C(C[N+](=O)[O-])c2c(-c3ccccc3)cc3ccccn23)cc1OC (stereo not drawn)	-11%	10µM*	0%	-28%	?
Cc1nc2ccc(Cl)cc2cc1C(=O)Nc1ccc(C(=O)N(C)C)cc1	.	.	.	.	-3%
COc1ccc(C(=O)N2CCC3(CC2)NC(=O)N(c2cccc(F)c2)N3)c(OC)c1	.	.	.	.	1.3µM*
CCOC(=O)c1sc(/N=C/c2c(O)ccc3ccccc23)cc1C	9%	8.9µM*	-2%	3%	-22%
Cc1cccc(N2C(=O)CS(=O)(=O)C23C(=O)N(C)c2ccccc23)c1 (stereo not drawn)	4%	-24%[59 µM]	-3%	.	-5%
C/C(=N\Nc1ncc(Cl)cc1Cl)c1ccc2c(c1)OCO2	-21%	0%	5%	79µM*	-22%
O=C(CCc1ccc(S(=O)(=O)NC2CCCCC2)cc1)NCc1ccccn1	-13%	?	-5%	40µM*	0%
Cc1nn(C)c(C(=O)Nc2cccc(Nc3ccccc3)c2)c1[N+](=O)[O-]	.	45µM*	.	-8%	i
CCN(CC)S(=O)(=O)c1ccc(=O)n(CCOc2ccc(C#N)cc2)c1	.	.	.	.	2%
O=C(Nc1ccc2oc(-c3cccnc3)nc2c1)c1cccc(I)c1	.	.	.	.	1%
Nc1nonc1NN=C1CCCCC1	20%	1%	3%	79µM*	-1%
CC(C)NC(=O)/C(=C/c1ccco1)c1ccccc1	-2%	.	-1%	-46%	6%
O=[N+]([O-])c1ccc(-c2csc(N/N=C/c3cccnc3)n2)cc1	-1%	.	-1%	-3%	?
Cc1ccccc1-c1cc(C(=O)O)c2ccccc2n1	.	.	.	.	-29%
O=C(NCCN1CCC(n2c(=O)[nH]c3ccccc32)CC1)c1ccc(F)cc1	.	.	.	.	35µM*
Cn1c(SCc2csc(-c3ccccc3)n2)nnc1C1CC1	.	.	.	.	-7%
Cn1c(=O)n(C)c2cc([N+](=O)[O-])c(N3CCN(C(=O)c4ccc(F)cc4)CC3)cc21	-17%	14%[12.7 µM]	-3%	-8%	-12%
O=C(c1ccc(N2CCOCC2)c([N+](=O)[O-])c1)N1CCCCC1	-1%	8%	0%	13%	-1%
CN(C)c1ccc(C2NC(=O)c3ccccc3N2)cc1 (stereo not drawn)	1%	.	-11%	0%	48%
SMILES	VDR inhibitor	G9a inh	Glioma ERSR ind	Sfp PPTase inh	12-LOX inh
COc1ccccc1OC(C)C(=O)Nc1ccc2c(c1)OCCO2 (stereo not drawn)	6%	32µM*	-3%	15%	-6%
CC(=O)Nc1ccc(Sc2ccccc2C(=O)Nc2ccc(F)cc2)cn1	-10%	?	-2%	10%	-18%
O=C(/C=C/c1ccc(-c2ccccc2Cl)o1)c1ccccc1Br	.	.	.	.	4.5µM*
Brc1ccccc1OCCCN1CCCCCC1	6%	56µM*	2%	-5%	?
N#Cc1cccc(-c2nc(NCc3cccs3)c3ccccc3n2)c1	0%	24%[0.501 µM]	-4%	5%	?
O=C(CNc1cccc2ccccc12)N/N=C/c1cccc(Oc2ccccc2)c1	-12%	10µM*	9%	-4%	8%
CCn1ccnc1CN1CCc2c([nH]c3ccccc23)C1C1CCCCC1 (stereo not drawn)	?	45µM*	-3%	-10%	-1%
COc1ccc(NC(=O)NCCN2CCc3ccccc3C2)cc1	-7%	?	-6%	-9%	?
COc1ccc(CN2C(=O)c3cccnc3C2Nc2ccc(OC)c(Cl)c2)cc1 (stereo not drawn)	-12%	?	-1%	3%	?
COc1ccc2c(c1)CCC1C2=NN(/C(C)=C\C(C)=O)C1c1ccc(F)cc1 (stereo not drawn)	?	16µM*	0%	45µM*	?
COc1cc(OC)c(C2C3=C(CC(C)(C)CC3=O)Nc3ccccc3N2C(C)=O)cc1OC (stereo not drawn)	.	.	.	.	-5%
CCN(CC)S(=O)(=O)c1cccc(-c2nnc(SCC(=O)NC)n2N)c1	0%	-4%	-2%	6%	-15%
CCCOc1ccc(C(=O)CCN2CCCCC2)cc1	40µM*	18µM*	-12%	-26%	232%
C=CC1=C(C)/C(=C/c2[nH]c(Cc3[nH]c(/C=C4\NC(=O)C(C)=C4C=C)c(C)c3CCC(=O)O)c(CCC(=O)O)c2C)NC1=O	?	.	-5%	40µM*	.
CCOC(=O)N1CCN(c2cc3[nH]c(=S)[nH]c3cc2F)CC1	-14%	2.2µM*	-5%	23%	?
Cc1ccc(Cl)cc1N1CCN(C(=O)Cc2c(C(=O)O)c(C)cn2C)CC1	-1%	7%[59 µM]	-4%	.	3%
NC(=O)CN1CCC(NC(=O)c2ccc(Oc3ccccc3)cc2)CC1	.	.	.	.	29%
O=C(c1nc2ccc(Cl)cn2c1CN1CCCC1)N1CCc2ccccc2C1	-6%	79µM*	-5%	-4%	29%
O=C(O)c1cc(-c2ccc(/C=N/NC(=S)Nc3ccccc3)o2)ccc1Cl	-14%	-12%[59 µM]	3%	40µM*	28µM*
COc1cccc(CN2CCc3[nH]c(=S)[nH]c(=O)c3C2)c1	-10%	45µM*	-1%	-28%	?
O=C(O)c1cnc2ccccc2n1	?	13%[59 µM]	2%	-18%	?
Cc1ccccc1CNC(=O)/C=C\C(=O)O	-1%	-8%[59 µM]	0%	13%	?
CC(=O)c1ccc2c(c1)N(C)c1ccccc1S2	-4%	160%[59 µM]	0%	-27%	?
NC(=O)C(CC(=O)O)NC(=O)[C@@H]1CCCNc2c(I)cc([N+](=O)[O-])cc2C(=O)N[C@@H](CO)C(=O)N[C@@H](Cc2ccc(O)cc2)C(=O)N1 (stereo partly drawn)	5%	50µM*	-5%	-10%	.
CC(Oc1ccccc1)C(=O)Nc1cc(Cl)ccc1-n1cncn1 (stereo not drawn)	-6%	45µM*	-1%	.	-29%
C[C@@H]1NC(=O)c2cc([N+](=O)[O-])cc(I)c2OCC[C@@H](C(N)=O)NC(=O)[C@H](CCC(=O)O)NC1=O	.	28µM*	.	-8%	.
CC1Cc2ccccc2N1C(=O)CSc1ncc(C(F)(F)F)cc1Cl (stereo not drawn)	.	.	.	.	-28%
CCN(CC)CCCNC(=S)N(Cc1cccs1)Cc1cc2cc3c(cc2[nH]c1=O)OCCO3	-19%	-41%	-5%	-6%	-22%
CNC(=O)NC(=O)C(C)SC(C)c1c(F)cccc1F (stereo not drawn)	.	.	.	.	-4%
CC(C)c1cc[n+](-c2nc([O-])sc2C=O)cc1	13%	?	3%	40µM*	?
